Inconclusive results are not listed. Entries that show only a call come without a potency. Active and inactive are the calls of the source. Calls come from the whole dose curve; as a rule, active = well fitted inhibition curve with a large enough effect; inconclusive = small, poorly fitted or top-dose-only effect; inactive = flat fitted curve, though single readings scatter.
Each molecule was assayed against Ubiquitin carboxyl-terminal hydrolase 1 (Homo sapiens) (UniProt O94782) (assay: Inhibitors of USP1/UAF1: Pilot qHTS (AID 504865; note: nearly all actives have a fitted effect of over 35% in size)). Details: purified USP1/UAF1, Ub-rhodamine cleavage fluorescence; series mostly up to 114 µM.
Outline: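 Enzyme-free wells gave the negative control, while test wells held 1nM USP1/UAF1 preincubated with compound for 15 min at room temperature. Ub-Rho at 150nM final started the reaction, and fluorescence at 480/540 nm was recorded kinetically.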
Potency is the fitted concentration of half-maximal effect.

Ubiquitin carboxyl-terminal hydrolase 1 (Homo sapiens), sequence (O94782 whole entry, looked up): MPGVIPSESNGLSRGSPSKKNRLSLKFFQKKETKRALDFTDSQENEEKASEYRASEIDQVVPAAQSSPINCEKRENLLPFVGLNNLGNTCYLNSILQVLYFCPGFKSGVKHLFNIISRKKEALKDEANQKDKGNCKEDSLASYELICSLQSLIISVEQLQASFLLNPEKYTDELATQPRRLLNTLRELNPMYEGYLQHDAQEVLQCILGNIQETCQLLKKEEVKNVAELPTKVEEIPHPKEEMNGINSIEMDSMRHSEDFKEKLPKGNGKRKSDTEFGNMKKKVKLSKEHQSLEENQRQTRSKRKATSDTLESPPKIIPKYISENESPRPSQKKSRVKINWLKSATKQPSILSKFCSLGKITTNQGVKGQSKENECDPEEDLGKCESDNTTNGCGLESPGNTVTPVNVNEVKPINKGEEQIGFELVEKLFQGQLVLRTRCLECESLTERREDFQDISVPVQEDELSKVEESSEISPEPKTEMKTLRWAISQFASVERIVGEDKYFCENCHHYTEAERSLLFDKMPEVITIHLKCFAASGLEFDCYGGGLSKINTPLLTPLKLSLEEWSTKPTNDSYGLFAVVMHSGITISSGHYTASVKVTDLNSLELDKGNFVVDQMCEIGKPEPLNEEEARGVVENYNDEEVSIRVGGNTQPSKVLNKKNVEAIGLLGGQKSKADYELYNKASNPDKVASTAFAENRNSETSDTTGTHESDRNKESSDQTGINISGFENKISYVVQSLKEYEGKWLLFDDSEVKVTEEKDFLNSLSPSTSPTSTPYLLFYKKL

Structure (SMILES) | Potency
COc1nc(N)nc2c1ncn2[C@@H]1O[C@H](CO)[C@@H](O)[C@@H]1O | 22.4 µM (active)
O=NN(CCCl)C(=O)NC1CCCCC1 | inactive
O=S(=O)(O)CCS | inactive
CCOc1cc(N)c(Cl)cc1C(=O)NCC1CN(Cc2ccc(F)cc2)CCO1 (configuration not stated) | inactive
COc1cc2c(Nc3ccc(Br)cc3F)ncnc2cc1OCC1CCN(C)CC1 | inactive
COC(=O)Nc1nc2ccc(Sc3ccccc3)cc2[nH]1 | inactive
CN1CCCC(n2nc(Cc3ccc(Cl)cc3)c3ccccc3c2=O)CC1 (configuration not stated) | inactive
CCCc1nc(C)c2c(=O)[nH]c(-c3cc(S(=O)(=O)N4CCN(CC)CC4)ccc3OCC)nn12 | inactive
O=P(O)(O)C(O)(Cc1cccnc1)P(=O)(O)O | inactive
CCN(C)C(=O)Oc1cccc([C@H](C)N(C)C)c1 | inactive
CCCN[C@H]1CCc2nc(N)sc2C1 | inactive
CNS(=O)(=O)Cc1ccc2[nH]cc(CCN(C)C)c2c1 | inactive
CN(Cc1cc(Br)cc(Br)c1N)C1CCCCC1 | inactive
O=c1cc(O)c(Cl)c[nH]1 | inactive
COC(=O)Nc1nc2ccc(S(=O)c3ccccc3)cc2[nH]1 (configuration not stated) | inactive
Nc1ccc(S(=O)(=O)Nc2ccccn2)cc1 | inactive
C#CCN[C@@H]1CCc2ccccc21 | inactive
COc1cnc(NS(=O)(=O)c2ccc(N)cc2)nc1 | inactive
Nc1nc(=S)c2[nH]cnc2[nH]1 | inactive
O=C(O)c1cccnc1 | inactive
CC(C)(C#N)c1cc(Cn2cncn2)cc(C(C)(C)C#N)c1 | inactive
CN1CCN(c2c(F)cc3c(=O)c(C(=O)O)cn(CCF)c3c2F)CC1 | inactive
